Assay results as given in PubChem BioAssay.
For part of these data: Results with a measured potency or affinity are listed apart. Active and inactive are the calls of the source. Unless noted, the rule behind the calls is not given here.

Assays:
[1] = antimalarial activity against Dd2 strain (AID 2302;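 active = growth inhibition above 50% at the single 2 µM test dose, taken to imply half-maximal potency below 2 µM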;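 note: 0% = DMSO untreated growth and 100% = chloroquine plus artemisinin killed control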); details: P. falciparum Dd2 in RBCs, LDH growth readout, 72 h; at 2 µM; stronger effect = higher value
[2] = human hepatoma cell viability loss – ATP luminescence, cytotoxicity control for P. falciparum antimalarial project, primary screen (AID 2303;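 active = inhibition above 50%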;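 note: 0% = DMSO wells and 100% = digitonin-killed cells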); details: HepG2 viability, 24-48 h, at 10 µM, stronger effect = higher value
[3] = target: L-lactate dehydrogenase (Plasmodium falciparum (isolate CDC / Honduras)) (UniProt Q27743); assay: PfLDH activity inhibition – cell lysate, 3D7 strain, counter-screen for P. falciparum growth inhibition project (AID 2304);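 note: 0% = vehicle and 100% = reference inhibitor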; details: P. falciparum 3D7 crude extract, LDH APAD/NBT absorbance; at 2 µM; stronger effect = higher value
Sequence of L-lactate dehydrogenase (Plasmodium falciparum (isolate CDC / Honduras)) (Q27743 whole entry, looked up): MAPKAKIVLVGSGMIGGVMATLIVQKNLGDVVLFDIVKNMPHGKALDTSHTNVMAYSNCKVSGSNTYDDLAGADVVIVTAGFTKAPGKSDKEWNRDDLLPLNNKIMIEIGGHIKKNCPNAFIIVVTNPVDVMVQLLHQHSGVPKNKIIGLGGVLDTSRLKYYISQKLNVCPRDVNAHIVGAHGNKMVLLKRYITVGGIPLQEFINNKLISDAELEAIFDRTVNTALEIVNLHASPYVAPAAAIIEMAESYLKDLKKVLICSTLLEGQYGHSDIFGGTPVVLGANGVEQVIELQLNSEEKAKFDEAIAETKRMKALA

[4] = inhibition of 3D7 malaria parasite growth – strain 3D7 (AID 2306);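 note: 0% = DMSO wells and 100% = chloroquine plus artemisinin control wells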; details: P. falciparum 3D7 erythrocytic growth, LDH absorbance, 72 h; at 2 µM; stronger effect = higher value
[5] = target: Calcium-dependent protein kinase 1 (Plasmodium falciparum (isolate 3D7)) (UniProt P62344); assay: PfCDPK1 kinase inhibitors, biochemical, TCAMS library (AID 1159585; cut-off not given, nearly all actives have IC50 up to about 0.98 µM;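 note: inhibitors leave more ATP so luminescence rises with inhibition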); details: recombinant PfCDPK1, Kinase-Glo ATP depletion luminescence
Sequence of Calcium-dependent protein kinase 1 (Plasmodium falciparum (isolate 3D7)) (P62344 whole entry, looked up): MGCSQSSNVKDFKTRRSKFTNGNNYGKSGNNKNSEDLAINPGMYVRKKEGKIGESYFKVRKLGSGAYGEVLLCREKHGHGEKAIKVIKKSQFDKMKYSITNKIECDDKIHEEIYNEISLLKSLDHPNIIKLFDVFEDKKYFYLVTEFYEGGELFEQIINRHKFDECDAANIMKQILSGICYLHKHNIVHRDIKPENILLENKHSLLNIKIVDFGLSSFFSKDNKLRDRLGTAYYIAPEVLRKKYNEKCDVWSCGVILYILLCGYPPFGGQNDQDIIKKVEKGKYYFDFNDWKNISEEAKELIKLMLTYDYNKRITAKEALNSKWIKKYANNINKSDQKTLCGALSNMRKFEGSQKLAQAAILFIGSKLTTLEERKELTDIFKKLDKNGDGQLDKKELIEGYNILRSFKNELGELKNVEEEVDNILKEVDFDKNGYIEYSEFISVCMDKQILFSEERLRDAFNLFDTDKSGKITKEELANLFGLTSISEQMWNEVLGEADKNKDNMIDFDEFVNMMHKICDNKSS

[6] = target: Plasmodium falciparum protein kinase 6 (PK6, PF3D7_1337100) (UniProt Q8IDW1); assay: PfPK6 kinase inhibitors, biochemical, TCAMS library (AID 1159586); details: recombinant PfPK6, Kinase-Glo ATP depletion luminescence
Sequence of Plasmodium falciparum protein kinase 6 (PK6, PF3D7_1337100) (Q8IDW1 1-305): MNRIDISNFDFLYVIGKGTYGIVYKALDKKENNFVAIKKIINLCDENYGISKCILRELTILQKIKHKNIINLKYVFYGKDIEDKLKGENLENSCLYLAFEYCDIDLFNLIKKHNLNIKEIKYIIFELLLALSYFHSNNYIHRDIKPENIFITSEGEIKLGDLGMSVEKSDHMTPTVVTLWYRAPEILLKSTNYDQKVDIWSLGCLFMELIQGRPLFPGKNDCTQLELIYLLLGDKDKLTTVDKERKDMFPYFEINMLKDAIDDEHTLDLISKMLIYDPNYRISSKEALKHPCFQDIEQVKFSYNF

[7] = target: Protein kinase 7 (PK7), Plasmodium falciparum 3D7 (PF3D7_0213400) (UniProt Q7YTF7); assay: inhibition of Plasmodium PK7 catalytic activity – biochemical, TCAMS antimalarial set, Kinase-Glo luminescence (AID 1159587); details: recombinant PfPK7, Kinase-Glo ATP depletion luminescence
Sequence of Protein kinase 7 (PK7), Plasmodium falciparum 3D7 (PF3D7_0213400) (Q7YTF7 1-343): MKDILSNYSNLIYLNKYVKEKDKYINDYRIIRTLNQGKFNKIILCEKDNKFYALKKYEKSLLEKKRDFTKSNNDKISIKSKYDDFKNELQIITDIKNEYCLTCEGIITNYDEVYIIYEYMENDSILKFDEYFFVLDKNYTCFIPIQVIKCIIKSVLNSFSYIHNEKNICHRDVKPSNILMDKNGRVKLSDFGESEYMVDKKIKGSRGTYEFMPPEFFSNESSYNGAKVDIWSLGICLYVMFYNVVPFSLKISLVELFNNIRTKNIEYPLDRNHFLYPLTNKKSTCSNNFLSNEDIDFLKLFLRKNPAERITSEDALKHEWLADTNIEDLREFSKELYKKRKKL

[8] = target: Calcium-dependent protein kinase 4 (Plasmodium falciparum (isolate 3D7)) (UniProt Q8IBS5); assay: PfCDPK4 kinase inhibitors, biochemical, TCAMS library (AID 1159588; cut-off not given, nearly all actives have IC50 up to about 0.91 µM); details: recombinant PfCDPK4, Kinase-Glo ATP depletion luminescence
Sequence of Calcium-dependent protein kinase 4 (Plasmodium falciparum (isolate 3D7)) (Q8IBS5 whole entry, looked up): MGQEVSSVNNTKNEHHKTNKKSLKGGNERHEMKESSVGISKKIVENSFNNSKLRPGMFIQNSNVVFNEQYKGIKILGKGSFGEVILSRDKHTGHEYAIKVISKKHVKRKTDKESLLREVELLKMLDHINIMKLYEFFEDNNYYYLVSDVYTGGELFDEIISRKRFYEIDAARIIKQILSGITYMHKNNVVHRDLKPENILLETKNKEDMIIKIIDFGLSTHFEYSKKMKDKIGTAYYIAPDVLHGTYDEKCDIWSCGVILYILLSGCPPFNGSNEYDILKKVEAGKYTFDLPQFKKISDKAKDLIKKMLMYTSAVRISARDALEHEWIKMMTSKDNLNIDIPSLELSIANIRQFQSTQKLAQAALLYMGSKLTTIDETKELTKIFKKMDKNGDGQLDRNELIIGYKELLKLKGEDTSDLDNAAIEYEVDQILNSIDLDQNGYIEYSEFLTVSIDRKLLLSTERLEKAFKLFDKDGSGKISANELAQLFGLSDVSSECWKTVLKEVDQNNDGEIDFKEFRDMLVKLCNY

O=C(Nc1ccc(S(=O)(=O)NCCCN2CCOCC2)cc1)c1cc(-c2ccccc2)n[nH]1
inactive: growth inhibition [1] 29% | inhibition [2] 16% | inhibition [3] 1% | outcome [5] | outcome [6] | outcome [7] | outcome [8]
active: growth inhibition [4] 82%

COc1ccccc1/C=C/C(=O)N(C)C1CCN(CCCCCNC(=O)/C=C/c2ccc(Cl)c(Cl)c2)CC1
active: growth inhibition [1] 63% | inhibition [2] 71% | growth inhibition [4] 83%
inactive: inhibition [3] -3% | outcome [5] | outcome [6] | outcome [7] | outcome [8]

O=C(NC1CCN(CCN2CCC(c3ccccc3C(F)(F)F)CC2)CC1)c1ccc(-c2ccc(Cl)cc2)cc1
inactive: inhibition [2] 39% | inhibition [3] 4% | outcome [5] | outcome [6] | outcome [7] | outcome [8]
active: growth inhibition [1] 68% | growth inhibition [4] 101%

Cc1cccc2[nH]c(-c3ccc(-c4ccc(CNCc5cccc(N)c5)cc4)cc3)nc12
active: growth inhibition [1] 84% | growth inhibition [4] 102%
inactive: inhibition [2] 12% | inhibition [3] -9% | outcome [5] | outcome [6] | outcome [7] | outcome [8]

COc1c(Br)cc(Br)cc1C(C)=O
active: growth inhibition [4] 95%
inactive: growth inhibition [1] -2% | inhibition [2] 3% | inhibition [3] 1% | outcome [5] | outcome [6] | outcome [7] | outcome [8]

CC(=O)N(C)c1cccc(C(=O)Nc2ccc(-c3cccc(-c4nc5ccc(C(F)(F)F)cc5[nH]4)c3)cc2)c1
active: inhibition [2] 79% | growth inhibition [4] 94%
inactive: growth inhibition [1] 10% | inhibition [3] -2% | outcome [5] | outcome [6] | outcome [7] | outcome [8]

CCN(CC)CCNc1c2ccc(Cl)cc2nc2ccc(OC)nc12
inactive: inhibition [2] 20% | inhibition [3] 2% | outcome [5] | outcome [6] | outcome [7] | outcome [8]
active: growth inhibition [1] 99% | growth inhibition [4] 100%

CCn1ccc2c(N3CCCC3=O)cc(C(=O)N[C@@H](Cc3ccccc3)[C@H](O)CNC(C)(C)CCCC(C)C)cc21
inactive: inhibition [2] 11% | inhibition [3] -3% | outcome [5] | outcome [6] | outcome [7] | outcome [8]
active: growth inhibition [1] 98% | growth inhibition [4] 96%

Cc1cc(C(=O)Nc2ccc3c(c2)CCN3C2CCN(Cc3ccc(F)cc3Cl)C2)no1 (stereo not drawn)
inactive: inhibition [2] 7% | inhibition [3] 1% | outcome [5] | outcome [6] | outcome [7] | outcome [8]
active: growth inhibition [1] 96% | growth inhibition [4] 95%

Cc1cc(N[C@@H](Cc2ccccc2)C(=O)NCc2cccc(F)c2)nc(NCc2ccccc2C)n1
inactive: inhibition [2] 6% | inhibition [3] 0% | outcome [5] | outcome [6] | outcome [7] | outcome [8]
active: growth inhibition [1] 75% | growth inhibition [4] 100%

COc1cccc(C(=O)Nc2nonc2-c2ccc(OC)c(OC)c2)c1
inactive: inhibition [2] 7% | inhibition [3] -8% | outcome [5] | outcome [6] | outcome [7] | outcome [8]
active: growth inhibition [1] 50% | growth inhibition [4] 97%

CCCCCCCCNCCCSCCCNCCCCCCCC
inactive: growth inhibition [1] 47% | inhibition [3] -3% | outcome [5] | outcome [6] | outcome [7] | outcome [8]
active: inhibition [2] 63% | growth inhibition [4] 97%

NC(=O)C1Cc2ccccc2CN1CC(=O)Nc1ccccc1Sc1ccccc1 (stereo not drawn)
inactive: inhibition [2] 5% | inhibition [3] 3% | outcome [5] | outcome [6] | outcome [7] | outcome [8]
active: growth inhibition [1] 99% | growth inhibition [4] 100%

C[C@H](NC(=O)c1c(CN2CCN(C(=O)C(C)(C)C)CC2)c(-c2cccs2)nc2ccccc12)C1CCCCC1
active: growth inhibition [1] 62% | growth inhibition [4] 89%
inactive: inhibition [2] 2% | inhibition [3] 3% | outcome [5] | outcome [6] | outcome [7] | outcome [8]

CCCCCn1c(Sc2ccc(C#N)c([N+](=O)[O-])c2)nnc1-c1ccc(OC)cc1
active: growth inhibition [4] 88%
inactive: growth inhibition [1] 44% | inhibition [2] 8% | inhibition [3] 4% | outcome [5] | outcome [6] | outcome [7] | outcome [8]

CN(c1ccc(F)cc1)S(=O)(=O)c1ccc(Cl)c(C(=O)Nc2cccc(C#N)c2)c1
active: growth inhibition [1] 58% | growth inhibition [4] 95%
inactive: inhibition [2] 5% | inhibition [3] -4% | outcome [5] | outcome [6] | outcome [7] | outcome [8]

CN1C(C)(C)CC(NC(=O)c2ccc(-c3nc4ccc(Cl)cc4[nH]3)cc2)CC1(C)C
active: growth inhibition [4] 99%
inactive: growth inhibition [1] 36% | inhibition [2] 23% | inhibition [3] -3% | outcome [5] | outcome [6] | outcome [7] | outcome [8]

O=C(NCCCCNCC(Cc1cccc(O)c1)c1ccccc1)c1ccc(NC(=O)c2ccc(Cl)cc2)cc1 (stereo not drawn)
inactive: growth inhibition [1] 1% | inhibition [2] -1% | inhibition [3] 2% | outcome [5] | outcome [6] | outcome [7] | outcome [8]
active: growth inhibition [4] 96%

Cc1cc(N2CCOCC2)nc(Nc2ccc(NC(=O)c3cccc4ccccc34)cc2)n1
active: growth inhibition [4] 95%
inactive: growth inhibition [1] 11% | inhibition [2] 44% | inhibition [3] -1% | outcome [5] | outcome [6] | outcome [7] | outcome [8]

COc1cc2c(=O)c(Cc3ccc(Cl)cc3)c(C)[nH]c2cc1F
inactive: growth inhibition [1] 28% | inhibition [2] 13% | inhibition [3] 1% | outcome [5] | outcome [6] | outcome [7] | outcome [8]
active: growth inhibition [4] 85%

Cc1cc(NC2CCCC2)nc(Nc2ccc(F)cc2)n1
inactive: inhibition [2] 22% | inhibition [3] -3% | outcome [5] | outcome [6] | outcome [7] | outcome [8]
active: growth inhibition [1] 74% | growth inhibition [4] 100%
